45 compounds from PubChem BioAssay AID623870 (Broad Institute, 2012) can be followed below.

The whole screen tested about 390,000 compounds, of which about 2,600 (0.67%) were called active. The list comes from a sample in which actives are over-represented; it also holds similar structures and randomly drawn compounds. A number with no mark means an inactive call.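 The calls were made as follows: active = mean inhibition of replicates at least 50% and at least half of replicates each reaching 50%; inconclusive = half or more replicates reach 50% but mean below 50%; inactive = the rest.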

The target in this assay is Transforming acidic coiled-coil-containing protein 3 (Homo sapiens) (UniProt Q9Y6A5). The assay is described as follows: disruptors of ARNT/TACC3 protein interaction, primary screen, biochemical, AlphaScreen, single concentration (AID 623870).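 Also: 0% = complete ARNT plus TACC3 wells and 100% = ARNT alone without TACC3.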 The conditions noted are these: AlphaScreen His-ARNT PAS-B/GST-TACC3 binding, luminescence; at 9.99 µM; hits give high values; TACC3 fragment carries E629A point mutation. (In Alpha technology, singlet oxygen from a donor bead excites a nearby acceptor bead.)
What is called inhibition is the drop in the measured response relative to a control, in per cent. On to `C[C@H]1CN([C@@H](C)CO)C(=O)c2cccc(NC(=O)Nc3ccccc3)c2O[C@H]1CN(C)Cc1ccc(C(F)(F)F)cc1`, for which the inhibition was 7.66%. On to `O=C(c1ccccc1)c1cccn1CC(=O)N1CCN(c2ccc(F)cc2)CC1`, for which the inhibition was 1.56%.

Take `Cc1ccc(S(=O)(=O)Nc2ccc3c(c2)CC(=O)N([C@@H](C)CO)C[C@@H](C)[C@@H](CN(C)S(=O)(=O)c2ccccc2)O3)cc1`: the inhibition was -1.52%. In the case of `O=C(COC(=O)CSc1nnc(-c2ccc(Cl)cc2)o1)Nc1cc(Cl)cc(Cl)c1`, the inhibition was 2.05%. As for `CCNC(=O)C[C@H]1CC[C@@H](NC(=O)C2CCOCC2)[C@@H](CO)O1`, the figure is -5.26%. As for `O=C(NC[C@@H]1[C@@H](c2ccccc2)[C@H](CO)N1C(=O)Cc1cccnc1)C1CC1`, the figure is -0.188%.

Regarding `CCCN1[C@@H]2c3ccc(-c4ccccc4OC)c(=O)n3C[C@H]1[C@H](CO)[C@H]2C(=O)NCc1ccccn1`, the inhibition was -0.436%. Regarding `O=c1/c(=C/c2ccc(CNS(=O)(=O)c3ccccc3)o2)sc2n1CCN=2`, the inhibition is 40.1%. In the case of `C[C@H](CO)N1C[C@H](C)[C@H](CN(C)S(C)(=O)=O)Oc2c(NC(=O)Nc3cccc4ccccc34)cccc2C1=O`, the inhibition was 8.09%. Turning to `Cn1c(N)c(C(=O)COC(=O)c2ccc3ccccc3c2)c(=O)n(C)c1=O`, the inhibition is -4.71%. As for `CC1=NNC(=O)C1CCC(=O)N/N=C\c1cccc(Cl)c1` (stereo not given), the figure is 4.23%; as for `CCOC(=O)C1=C(O)/C(=C/c2cc(C)n(-c3ccccc3)c2C)N=C1C`, 27.3% (active).

For `COc1cccc(/C=N\NC(=O)C2=NNC(=O)C2C)c1O` (stereo not given), the inhibition was 71.4% (active). As for `C[C@@H]1CN([C@@H](C)CO)C(=O)c2cccc(NC(=O)c3ccncc3)c2O[C@H]1CN(C)S(=O)(=O)c1ccc(F)cc1`, the figure is -8.57%. As for `CN(c1ccc(C(=O)N2CCc3ccccc3C2)cc1)S(C)(=O)=O`, the inhibition was 54% (active). Then `Cc1ccc(NC(=O)CNCc2ccccn2)cc1S(=O)(=O)N(C)C`, with 71% (active); and `C[C@H](CO)N1C[C@H](C)[C@@H](CN(C)Cc2ccc(-c3ccccc3)cc2)Oc2ccc(NC(=O)CCCN(C)C)cc2CC1=O`, with 31.9%; and `C[C@@H]1CN([C@@H](C)CO)C(=O)c2cccc(NC(=O)c3nc4ccccc4s3)c2O[C@@H]1CN(C)Cc1ccc(Cl)c(Cl)c1`, with -2.22%.

Take `COc1ccc(NC(=O)N(C)C[C@H]2Oc3c(NC(=O)NC(C)C)cccc3C(=O)N([C@@H](C)CO)C[C@H]2C)cc1`: the inhibition was -14%. Then `CO[C@@H]1CN(C)C(=O)c2ccc(NC(=O)Nc3cc(Cl)cc(Cl)c3)cc2OC[C@H](C)NC[C@H]1C`, with 17.2%. Then `COc1cc(C(=S)NCc2ccccc2)cc(Br)c1O`, with 49.6% (active). For `C#CCOCCOCCOCCNc1nc(N2CCN(C(=O)CCCCCCCCCCNC(=O)[C@H]([C@@H](C)CC)n3cc(CCCCN=C(N)N)nn3)CC2)nc(N2CCN(C(=O)CCCCCCCCCCNC(=O)[C@H](CO)n3cc(CCCSC)nn3)CC2)n1`, the inhibition was 9.17%.

`CNC(=O)C(=O)N/N=C/c1ccccn1`: the inhibition is 57.1% (active). Then `O=C(C1CCCC1)N1[C@H](CO)[C@@H]2c3ccccc3N(S(=O)(=O)c3ccccc3)C[C@@H]21`, with -1.74%; and `Cc1cc(F)ccc1S(=O)(=O)N1CCCOC1CNC(=O)C(=O)NCCC1=CCCCC1` (stereo not given), with 3.52%; and `C[C@@H]1CCCCO[C@H](CN(C)Cc2ccc(Cl)c(Cl)c2)[C@H](C)CN([C@@H](C)CO)C(=O)c2cc(NC(=O)C3CCCCC3)ccc2O1`, with -6.84%. As for `COc1ccc(S(=O)(=O)N2CCCCN3[C@H](CO)[C@H](c4ccc(C5=CCCCC5)cc4)[C@@H]3C2)cc1`, the figure is -0.894%; as for `COCC#Cc1cnc2c(c1)C(=O)N([C@@H](C)CO)C[C@@H](C)[C@H](CN(C)C(=O)c1cnccn1)O2`, 4.05%. Consider `O=C(O)C[C@@H]1C[C@@H]2c3cc(NC(=O)Nc4ccccc4)ccc3O[C@@H]2[C@H](CO)O1`, for which the inhibition was -4.96%. Then `O=C(NCCCn1ccnc1)C(=O)NCC1OCCN1S(=O)(=O)c1cc(F)ccc1F` (stereo not given), with 60.2% (active). Then `Cc1noc(C)c1NC(=O)Nc1ccc2c(c1)CC(=O)N([C@@H](C)CO)C[C@@H](C)[C@@H](CN(C)Cc1ccc(Cl)c(Cl)c1)O2`, with -1.62%; and `CC(=O)N(C)C[C@H]1Oc2cc(-c3ccc(C)cc3)ccc2S(=O)(=O)N([C@@H](C)CO)C[C@@H]1C`, with -9.76%. Then `COc1ccc(CNC(=O)COc2cccnc2[N+](=O)[O-])cc1`, with -14.8%; and `Cc1c(NC(=O)CN2C(=O)C(=O)N(Cc3ccccc3)C2=O)c(=O)n(-c2ccccc2)n1C`, with 0.167%; and `Cc1cc(C(=O)Nc2ccc3c(c2)C(=O)N(C)[C@@H]2CC[C@@H](CC(=O)NC4CCCC4)O[C@@H]2CO3)no1`, with -5.47%. Take `Cc1nn(C)cc1/C=C1\CCC/C(=C\c2cn(C)nc2C)C1=O`: the inhibition was 2.65%. As for `Cc1noc(C)c1S(=O)(=O)N(C)C[C@H]1OCCCC[C@H](C)Oc2ccc(NS(=O)(=O)c3ccccc3)cc2C(=O)N([C@H](C)CO)C[C@@H]1C`, the figure is -5.63%; as for `CO[C@@H]1CN(C)C(=O)c2cc(NC(=O)C3CCOCC3)ccc2OC[C@H](C)N(Cc2cccnc2)C[C@@H]1C`, -4.7%. As for `CCCC(=O)Nc1ccc2c(c1)OC[C@H](C)N(C(=O)C1CCCC1)C[C@@H](C)[C@H](OC)CN(C)C2=O`, the figure is -5.43%. Then `C[C@H]1CN([C@@H](C)CO)C(=O)Cc2cc(NC(=O)Nc3ccc(F)cc3)ccc2O[C@H]1CN(C)S(=O)(=O)c1ccc(F)cc1`, with -0.385%; and `CC(C)(C)[S@](=O)N1Cc2cc(C(=O)N3CCCCC3)nc(-c3cccc(-c4ccccc4F)c3)c2[C@@H]1CCO`, with 9.08%.

Consider `C[C@H](CO)N1C[C@H](C)[C@@H](CN(C)Cc2ccncc2)Oc2ncc(C#CC3CC3)cc2C1=O`, for which the inhibition was -1.14%. As for `CCN(C(=O)Cc1nc(N)n[nH]1)C1(C(=O)Nc2ccccc2)CCCCC1`, the inhibition was 73.1% (active). Then `O=C(C[C@H]1CC[C@H](NC(=O)C2CCC2)[C@@H](CO)O1)NCCCN1CCOCC1`, with 0.473%; and `C[C@@H]1CN([C@@H](C)CO)C(=O)Cc2cc(NC(=O)Nc3ccc(F)cc3)ccc2O[C@@H]1CN(C)C(=O)NC1CCCCC1`, with 0.811%.
